FBW7 act: FBW7 E3 ligase activators, primary screen, biochemical, AlphaScreen, human. F-box/WD repeat-containing protein 7 (Homo sapiens), Q969H0. AlphaScreen FBW7–phospho-cyclin E peptide binding, activator screen. normalized activity (activation), % at 26.1 µM. 650,000 tested, 0.13% active; in the data active = normalized activity above about 1.9%;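 note: purified mutant Fbw7 with reduced substrate affinity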
GPR151 ag: activators of human GPR151, primary screen, cell-based, PathHunter beta-arrestin, luminescence | G-protein coupled receptor 151 (Homo sapiens), Q8TDV0 | PathHunter beta-arrestin GPR151 cells | activation, % at 11.2 µM | 650,000 tested, 1% active | AID 1508602, 2020; in the data active = activation above about 4.9%
TEAD-YAP inh: TEAD-YAP interaction inhibition, primary screen, TEAD-YAP interaction inhibitor project, luminescence, HEK-TIYL cells. TEAD-Gal4/YAP UAS-luciferase luminescence. inhibition, % at 9.12 µM. 640,000 tested, 1.4% active. AID 1259422, 2018; in the data active = inhibition above about 32%
MITF primary: MITF inhibitors, primary screen, biochemical, AlphaScreen, human. AlphaScreen MITF homodimerization, bead proximity signal. 650,000 tested, 0.91% active. Microphthalmia-associated transcription factor (Homo sapiens), O75030. inhibition, % at 2.6 µM. AID 1259374, 2018; in the data active = inhibition above about 50%
GPR151 conf act: GPR151 activators, triplicate retest, confirmation, cell-based, PathHunter beta-arrestin, luminescence; shares compounds with GPR151 ag; 6,700 tested, under 10 active; activation, % at 11.2 µM; GPR151 PathHunter beta-arrestin cells, 90 min; % of EA-reagent control over plate median;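 active = mean percent activation across replicates above the confirmation screen cutoff of 4.91%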
GPR119 ag: GPR119 activators in beta-arrestin cells, counter-screen for GPR151 activator project, cell-based, PathHunter beta-arrestin, luminescence, triplicate | shares compounds with GPR151 ag | 90 min; 0 = compound-well median, 100 = enzyme-acceptor control | activation, % at 11.2 µM | 6,700 tested, 0.3% active | AID 1508611, 2020;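 active = mean percent activation in the counterscreen above 29.09%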;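 note: counterscreen on off-target GPR119 to flag nonselective hits from the GPR151 activator screen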
Hits are given with their value; . = inactive; / = no result given. Sampled rows, rich in hits. Any-hit rate of the full collection: about 3.5%.

SMILES	FBW7 act	GPR151 ag	TEAD-YAP inh	MITF primary	GPR151 conf act	GPR119 ag
O=C(Nc1nnc(S(=O)(=O)N2CCc3ccccc32)s1)c1ccco1	.	.	.	.	/	/
CCOc1ccccc1CN1CCC(n2nccc2NC(=O)Nc2ccccc2C)CC1	.	.	.	.	/	/
COc1ccc(C2C(=O)N(C3CCCC3)CC(=O)N2Cc2cccs2)cc1 (stereo not given)	.	11	.	.	.	.
O=C1c2cccc3c(N4CCCC4)ccc(c23)C(=O)N1Cc1ccccc1	.	.	.	.	/	/
CCCCC(C)NC(=O)C1CC(=O)N(c2ccc(OCC)cc2)C1 (stereo not given)	.	5.5	.	.	.	.
N#Cc1cc2c(ccc3ccccc32)oc1=N	.	6.1	.	.	.	.
COc1cccc(CN2CCN(Cc3ccc(F)cc3)C(CCO)C2)c1OC (stereo not given)	.	.	.	.	/	/
CCC1=NN2C(=N)/C(=C/c3cccc(OCCOc4ccccc4C)c3)C(=O)N=C2S1	.	.	.	.	/	/
COc1ccc(C(=O)Nc2ccc(C(=O)N/N=C/c3ccc(O)cc3O)cc2)cc1	.	8.6	.	.	.	.
O=C(CSc1ccc([N+](=O)[O-])cn1)Nc1cccc(C(F)(F)F)c1	.	5.6	.	.	.	.
C=C(C)CN1C(=O)NC(CC)(C2CCN(C(=O)c3ccc4ncccc4c3)CC2)C1=O (stereo not given)	.	.	.	.	/	/
Cc1ccc(-c2ncn(-c3ccc(Nc4cc(Nc5ccccc5C(N)=O)c(C5CC5)cn4)cc3)n2)cn1	.	.	.	.	/	/
COc1cccc(C2=N/C(=C\c3cn(C(C)=O)c4ccccc34)C(=O)O2)c1	.	7.5	.	.	.	.
CC(=O)Nc1ccccc1NC(=O)CSc1ccccc1	.	.	.	.	/	/
COc1cc(Br)c(C2C(C#N)=C(N)Oc3cc4c(cc32)OCO4)cc1OC (stereo not given)	.	9.1	.	.	.	.
CSc1ccccc1NC(=O)N1CCCC(N(C)CCc2ccccn2)C1 (stereo not given)	.	5.2	.	.	.	.
Cc1ccc(-c2csc3nnc(SCC(=O)N4CCOCC4)n23)cc1	.	5.0	.	.	.	.
COc1ccc(CCS(=O)(=O)Nc2ccc3c(c2)N(C(=O)C2CCCO2)CC3)cc1 (stereo not given)	.	5.8	.	.	.	.
COc1ccc2c(-c3ccccc3)cc3nnnn3c2c1	.	5.3	.	.	.	.
CCOc1ccc(CC(=O)NCCc2c(C)[nH]c3c(C)ccc(F)c23)cc1OCC	.	6.5	.	.	.	.
CCOC(=O)c1nc(Nc2ccc(OC(C)C)cc2)c2ccccc2n1	.	8.8	.	.	.	.
CCOC(=O)Cc1c(C)nc2c(-c3ccccc3)c[nH]n2c1=O	.	7.5	.	.	.	.
CNc1nc(-c2ccccc2O)nc(-c2ccccc2O)n1	.	.	.	.	/	/
Cc1ccccc1Nc1sc(C(=O)c2ccc([N+](=O)[O-])cc2)c(N)c1C(=O)NCc1ccc(Cl)cc1	.	6.4	.	.	.	.
O=[N+]([O-])c1cc(Cl)c(O)c2ncccc12	.	.	.	.	/	/
SMILES	FBW7 act	GPR151 ag	TEAD-YAP inh	MITF primary	GPR151 conf act	GPR119 ag
Cc1ccc(SCC(=O)NC2CC2)cc1	.	.	.	.	/	/
CC1(C)Cc2c(sc(NC(=O)c3ccccc3F)c2C(N)=O)C(C)(C)N1	.	6.3	.	.	.	.
OC1CCN(c2cc(-c3ccccc3)nc(-c3cccnc3)n2)CC1	.	.	.	.	/	/
CCC(=O)N1CCN=C1SCc1cccc(Cl)c1	.	.	.	.	/	/
O=C(c1cc(Cl)ccc1[N+](=O)[O-])N1CCN(c2ncccn2)CC1	.	8.3	.	.	.	.
COc1ccc(-c2csc(/C(C#N)=C/Nc3ccc(F)c([N+](=O)[O-])c3)n2)cc1OC	.	5.2	.	.	.	.
Nc1nc(CSc2nnnn2Cc2ccccc2)nc(N2CCOCC2)n1	.	7.6	.	.	.	.
NC(=O)/C(=C\c1ccc2c(c1)OCO2)NC(=O)c1ccc(Br)o1	.	.	.	.	/	/
O=C(NCc1ccc(F)cc1)c1cc(-c2ccccc2Cl)nc2ccccc12	.	16.5	.	.	.	.
COc1cc(N)c(Cl)cc1C(=O)OCCOc1ccc(Br)cc1	.	20	.	.	.	.
Cn1c(=O)c([N+](=O)[O-])c(NCc2ccccc2)c2ccccc21	.	8.1	.	.	.	.
CC(=O)NCCNC(=O)c1ccc(-c2ccccc2)nc1NCCc1ccccn1	.	5.1	.	.	.	.
CCc1ccc(C2C(C(C)=O)=C(O)C(=O)N2CCNCCO)cc1 (stereo not given)	.	5.4	.	.	.	.
Cc1cccn2c(CNCCc3ccccn3)c(C(=O)N3CCOCC3)nc12	.	5.9	.	.	.	.
COc1ccc(C(=O)Nc2sc3c(c2C#N)CCCC3)c(OC)c1	.	.	.	.	/	/
C=CCOC(=O)C1=C(C)N2CCSC2=C(C#N)C1c1ccco1 (stereo not given)	.	5.1	.	.	.	.
CC1CCc2c(sc(NC(=O)CCN3CCCCCC3)c2C#N)C1 (stereo not given)	.	.	.	.	/	/
O=C(NCc1ccccc1Cl)c1ccc(N2CC3CC(C2)c2cccc(=O)n2C3)c(NS(=O)(=O)c2ccc(F)cc2)c1 (stereo not given)	.	.	.	.	/	/
CCCCCCOc1ccc(N2C(=O)CC(N(Cc3ccc4c(c3)OCO4)C(=O)c3ccc(Cl)cc3)C2=O)cc1 (stereo not given)	.	.	.	.	/	/
O=C1CCCN1CCn1cnc2c(Nc3ccc(Oc4ccccc4)cc3)nc(N3CCc4ccccc4C3)nc21	.	.	.	.	/	/
CCSc1nc2sccn2c(=O)c1C(=O)Nc1cc(C(C)(C)C)nn1C	.	5.0	.	.	.	.
Cc1ccc(OCCOc2ccc(Oc3nc(N(C)C)nc(N(C)C)n3)nn2)cc1	.	5.3	.	.	.	.
CC1=C(C(=O)Nc2ccc(Cl)cc2)C(c2ccco2)C(C#N)=C(SCC(=O)Nc2ccc(Cl)cc2)N1 (stereo not given)	.	.	.	.	/	/

Screens: PubChem, The Scripps Research Institute Molecular Screening Center
